Hits are enriched below; roughly 5.7% of the tested compounds scored in any of these assays.
KB-V1 MDR tox: qHTS assay for MDR1-selective chemotherapeutics: Primary screen using the drug-selected MDR subline cells KB-V1 | AID 1347076, 2019 | actives 3.4% (n = 400,000) | KB-V1 MDR cells viability, CellTiter-Glo, 72 h | Potency, µM (highest dose often 46.1 µM), most hits filed as cytotoxic; further: nearly all actives have a fitted effect of over 60% in size
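Drug-selected KB-V1 cells, grown in DMEM lacking phenol red with 10% FBS, receive compound titrations; after three days at 37 degrees C, surviving cell ATP is quantified by CellTiter-Glo luminescence and responses normalized and curve-fitted.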
HT1080NT lethal: qHTS for induction of synthetic lethality in tumor cells producing 2HG: qHTS for the HT-1080-NT fibrosarcoma cell line; HT-1080-NT fibrosarcoma viability, CellTiter-Glo ATP luminescence, 48 h; Potency, µM (highest dose often 46.1 µM), actives largely listed as cytotoxic; actives 1.6% (n = 360,000); AID 686970, 2013;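 further: NT is the 2HG producing partner of a matched IDH1 knockdown line; nearly all actives have a fitted effect of over 55% in size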
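750 cells/well, RPMI + 5% FBS; 2 h settle, compound pin-transfer, 48 h at 37 degrees C. CellTiter-Glo 10 min RT, luminescence. Normalized to DMSO and media-only wells.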
KB-3-1 cytotox: qHTS assay for MDR1-selective chemotherapeutics: Primary screen using the parental adenocarcinoma cell KB-3-1; Potency, µM (series often up to 46.1 µM), actives largely listed as cytotoxic; KB-3-1 viability, CellTiter-Glo ATP luminescence, 72 h; AID 1347075, 2019; actives 1.4% (n = 400,000); further: nearly all actives have a fitted effect of over 60% in size
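Viability of parental KB-3-1 cells, measured by CellTiter-Glo luminescence, followed a 72 h incubation at 37 °C with pinned compounds in phenol-red-free DMEM containing 10% FBS.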
HT1080 IDH1KD tx: qHTS for induction of synthetic lethality in tumor cells producing 2HG: qHTS for the HT-1080-IDH1KD cell line. Potency, µM (highest dose often 46.1 µM), hits mostly cytotoxic. actives 2% (n = 360,000). HT-1080 IDH1 knockdown viability, ATP luminescence, 48 h. AID 686971, 2013
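Cytotoxicity counter-line: IDH1KD HT-1080, 48 h, CellTiter-Glo. Curves classed by r2, magnitude and activity.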
Of the large screens only hits and unclear results are named; the others gave an inactive call. The call rests on the fitted dose curve; in most records, active means well fitted curve in the direction sought with a large enough effect; inconclusive means small, poorly fitted or top-dose-only effect, or another doubt; inactive means no such curve, though single readings can be large; an effect the other way counts as inactive or inconclusive.

O=C(Cn1c(=O)n(-c2ccc(F)cc2)c(=O)c2sccc21)c1ccccc1	KB-V1 MDR tox 20.6µM
O=C(c1ccc(-c2ccccc2Cl)o1)N1CCN(S(=O)(=O)c2cccs2)CC1	KB-V1 MDR tox 20.6µM
Cc1ccc(C)c(NC(=O)C(CC(C)C)N2Cc3ccccc3C2=O)c1 (configuration not stated)	none (no result: HT1080NT lethal, HT1080 IDH1KD tx)
CCCCCNCC(=O)Nc1cccc(C(=O)Nc2cccc(C(F)(F)F)c2)c1	KB-V1 MDR tox 23.1µM, HT1080NT lethal 20.6µM, KB-3-1 cytotox inconclusive, HT1080 IDH1KD tx 16.4µM
CCCCC(=O)Nc1ccc(C(=O)N(CC)c2ccccc2C)cc1	KB-V1 MDR tox 15µM, HT1080NT lethal inconclusive, HT1080 IDH1KD tx inconclusive
COc1cc(OC)c(NC(=O)CCn2cnc3onc(-c4ccc(F)cc4)c3c2=O)cc1Cl	none (no result: HT1080NT lethal, HT1080 IDH1KD tx)
Cc1oc(-c2ccc(Cl)cc2)nc1CN1CCC(C(=O)NCCCN2CCOCC2)CC1	HT1080NT lethal 22µM, HT1080 IDH1KD tx inconclusive
COc1ccc(-c2nnc(SCc3nnc(-c4cccs4)o3)n2CC2CCCO2)cc1 (configuration not stated)	KB-V1 MDR tox 4.6µM
COc1ccc(-c2csc(NC(=O)c3cc(C)on3)c2C#N)cc1OC	KB-V1 MDR tox 16.4µM, HT1080NT lethal inconclusive, HT1080 IDH1KD tx inconclusive
Cc1nc(SCC(=O)NCC2CCCO2)c2c3c(sc2n1)CCCC3 (configuration not stated)	KB-V1 MDR tox inconclusive
CC1CCCC(NC(=S)NC(=O)c2ccco2)C1C (configuration not stated)	KB-V1 MDR tox 18µM
Cc1ccc(N(CC(=O)NC2CCCCC2C)S(=O)(=O)c2c(C)nn(C)c2C)cc1 (configuration not stated)	none
Cc1sc2ncnc(N3CCC(C(=O)N(C)CC(=O)Nc4ccc(Cl)c(C(F)(F)F)c4)CC3)c2c1C	HT1080NT lethal inconclusive, KB-3-1 cytotox 21µM, HT1080 IDH1KD tx 16µM
CCCNC(=O)c1ccc2c(=O)c(O)c(-c3ccc(F)cc3)[nH]c2c1	KB-3-1 cytotox inconclusive
CCc1c(C(=O)NCCc2cccc(C)c2)[nH]c(C)c1C(C)=O	KB-V1 MDR tox 12µM, KB-3-1 cytotox inconclusive, HT1080 IDH1KD tx inconclusive
Cc1ccc2cccc(NC(=O)C(C)Oc3ccc(Cl)cc3Cl)c2n1 (configuration not stated)	none (no result: HT1080NT lethal, HT1080 IDH1KD tx)
COc1ccc(S(=O)(=O)c2c(Nc3ccc(F)cc3)sc(C(=O)c3ccc4c(c3)OCO4)c2N)cc1	KB-V1 MDR tox inconclusive (no result: HT1080NT lethal, HT1080 IDH1KD tx)
Cc1cc(O)c(C(C)C)cc1C1(c2cc(C(C)C)c(O)cc2C)OC(=O)c2ccccc21	KB-V1 MDR tox inconclusive, HT1080NT lethal 8.2µM, KB-3-1 cytotox inconclusive, HT1080 IDH1KD tx 16.4µM
CN(C)S(=O)(=O)N(CC(=O)Nc1ccc(C(F)(F)F)cc1)c1ccccc1	none (no result: HT1080NT lethal, HT1080 IDH1KD tx)
O=C(NC1CCCN(Cc2ccc(Cl)cc2)C1)c1cnc2ccccn2c1=O (configuration not stated)	none (no result: KB-V1 MDR tox, KB-3-1 cytotox)
OCCN1CCN(CC/C=C2/c3ccccc3Sc3ccc(C(F)(F)F)cc32)CC1	HT1080NT lethal 21µM, HT1080 IDH1KD tx 21µM
COc1ccc(-c2nnc(CSc3nnc(-c4ccncc4)n3C3CCCCC3)o2)cc1OC	KB-V1 MDR tox 13µM, HT1080 IDH1KD tx inconclusive
Cn1c(=O)n(C)c2cc(NS(=O)(=O)c3ccc(Cl)cc3)c(NCc3ccccc3)cc21	KB-3-1 cytotox inconclusive (no result: HT1080NT lethal, HT1080 IDH1KD tx)
CCc1nc(N2CCCC(C)C2)c2oc3ccccc3c2n1 (configuration not stated)	KB-V1 MDR tox 5.17µM, HT1080NT lethal inconclusive, KB-3-1 cytotox inconclusive, HT1080 IDH1KD tx inconclusive
CCOC(=O)C1=CC[C@@H](c2ccccc2Cl)N(S(=O)(=O)c2ccc(C)cc2)[C@H]1C(=O)OCC	KB-V1 MDR tox 16µM, KB-3-1 cytotox inconclusive
Cc1ccccc1C(=O)N/N=C/c1ccccn1	KB-V1 MDR tox 21µM, KB-3-1 cytotox inconclusive, HT1080 IDH1KD tx inconclusive
CCn1c2ccccc2c2cc(NC(=O)c3ccc(C)c([N+](=O)[O-])c3)ccc21	KB-3-1 cytotox inconclusive
Cc1ccc(C(=O)N/C(=C\c2ccc(-c3ccc(Cl)cc3)o2)C(=O)NCCCN(C)C)cc1	HT1080NT lethal 29µM, KB-3-1 cytotox inconclusive, HT1080 IDH1KD tx 13µM
CCOc1ccc(NC(=O)c2oc3ccccc3c2NC(=O)C(C)Oc2ccccc2)cc1 (configuration not stated)	none (no result: HT1080NT lethal, HT1080 IDH1KD tx)
O=C1N/C(=N\N=C\c2cccs2)SC1Cc1ccc(Cl)cc1Cl (configuration not stated)	KB-V1 MDR tox inconclusive, HT1080NT lethal inconclusive, KB-3-1 cytotox 7.31µM, HT1080 IDH1KD tx inconclusive
O=C(NC1(C(F)(F)F)NC(=O)N(CCc2ccccc2)C1=O)c1ccccc1Cl (configuration not stated)	none (no result: HT1080NT lethal, HT1080 IDH1KD tx)
CCn1c2ccccc2c2cc(/C=N/NC(=O)c3ccc(O)cc3)ccc21	KB-V1 MDR tox 20.6µM, HT1080NT lethal inconclusive, KB-3-1 cytotox inconclusive, HT1080 IDH1KD tx inconclusive
